Active and inactive are the calls of the source. How the source made its calls: active means hit-call score of the fitted dose curve at least 0.9, where 1 is the maximum; inactive means score below 0.9.
Legend:
[1] = ATG_GLI_CIS: Attagene CIS-FACTORIAL HepG2 Assay for human Zinc Finger Protein GLI1 (AID 2282945); conditions: HepG2, Attagene cis-factorial reporter mRNA, GLI element; actives raise or lower the signal
Summary of the method: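 Bidirectional curve fits relative to DMSO, using reporter mRNA levels from RT-PCR plus capillary electrophoresis. Cells were HepG2 transiently carrying cis-regulated reporter constructs, harvested 24 h after dosing.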

[2] = ATG_ISRE_CIS: Attagene CIS-FACTORIAL HepG2 Assay for human Interferon Regulatory Factor 1 (IRF1) binding to an Interferon-Stimulated Response Element (ISRE) (AID 2282948); conditions: HepG2 ISRE cis-reporter (Attagene), mRNA transcription readout; actives raise or lower the signal
Summary of the method: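 Signal reflects induction or loss of ISRE-linked reporter mRNA in transiently transfected HepG2 cells after a 24 h treatment, detected by fluorescent RT-PCR fragments on capillary electrophoresis and normalised to DMSO.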

[3] = ATG_M_32_CIS: Attagene CIS-FACTORIAL HepG2 Assay for M32 Transcription Factor (Internal Marker) (AID 2282949); conditions: HepG2 Attagene cis-factorial M32 reporter, mRNA; actives raise or lower the signal;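 further: background control marker of the multiplexed CIS panel rather than a real target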
Summary of the method: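 Using DMSO as baseline, bidirectional curve fits were applied to reporter mRNA signals. These came from transiently transfected HepG2 cells exposed for 24 h, with RNA analysed by RT-PCR, FAM primer extension, HpaI digestion and CE.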

[4] = ATG_M_06_CIS: Attagene CIS-FACTORIAL HepG2 Assay for M06 Transcription Factor (Internal Marker) (AID 2282950); conditions: HepG2 Attagene CIS-FACTORIAL M06 internal marker reporter; actives raise or lower the signal
Summary of the method: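 Cells (HepG2, transiently carrying cis-driven reporter units) receive chemical for 24 h before RNA isolation. Reporter cDNA is PCR-amplified, FAM-labelled by primer extension, HpaI-digested and sized on a capillary analyser.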

[5] = target: Hypoxia-inducible factor 1-alpha (Homo sapiens) (UniProt Q16665); assay: ATG_HIF1a_CIS: Attagene CIS-FACTORIAL HepG2 Assay for human Hypoxia Inducible Factor 1 (HIF1A) (AID 2282951); conditions: HepG2 Attagene cis-factorial HIF1a reporter transcription; actives raise or lower the signal
Sequence of Hypoxia-inducible factor 1-alpha (Homo sapiens) (Q16665 whole entry, looked up): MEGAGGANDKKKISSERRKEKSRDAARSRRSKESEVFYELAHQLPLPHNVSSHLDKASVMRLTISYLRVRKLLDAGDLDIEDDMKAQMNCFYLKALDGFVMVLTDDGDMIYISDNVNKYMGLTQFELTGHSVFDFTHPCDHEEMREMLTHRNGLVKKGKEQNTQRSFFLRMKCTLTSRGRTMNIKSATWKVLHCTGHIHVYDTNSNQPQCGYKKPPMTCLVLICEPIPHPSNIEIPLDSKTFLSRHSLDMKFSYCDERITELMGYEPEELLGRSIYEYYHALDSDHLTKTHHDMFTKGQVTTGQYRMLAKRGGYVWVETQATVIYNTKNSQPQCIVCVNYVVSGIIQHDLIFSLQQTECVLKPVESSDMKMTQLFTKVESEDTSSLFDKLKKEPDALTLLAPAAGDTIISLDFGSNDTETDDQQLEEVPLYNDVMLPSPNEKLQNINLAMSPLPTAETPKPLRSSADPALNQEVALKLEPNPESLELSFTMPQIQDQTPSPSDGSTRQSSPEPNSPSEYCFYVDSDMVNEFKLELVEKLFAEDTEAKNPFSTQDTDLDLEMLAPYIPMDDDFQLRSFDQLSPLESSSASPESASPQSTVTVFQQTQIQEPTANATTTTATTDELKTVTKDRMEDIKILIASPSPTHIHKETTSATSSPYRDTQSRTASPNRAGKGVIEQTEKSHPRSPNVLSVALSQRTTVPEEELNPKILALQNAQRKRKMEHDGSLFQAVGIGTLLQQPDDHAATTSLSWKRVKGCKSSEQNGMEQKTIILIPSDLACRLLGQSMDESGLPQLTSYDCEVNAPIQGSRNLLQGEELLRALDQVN
Summary of the method: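 Measures endogenous transcription-factor activity through cis-regulated reporter mRNA in HepG2. Cells dosed 24 h; transcripts quantified by RT-PCR with 6-FAM-labelled products separated by capillary electrophoresis; DMSO serves as negative control.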

[6] = target: Heat shock factor protein 1 (Homo sapiens) (UniProt Q00613); assay: ATG_HSE_CIS: Attagene CIS-FACTORIAL HepG2 Assay for human Heat Shock Transcription Factor 1 (HSE) (AID 2282953); conditions: HepG2 HSE cis-reporter, Attagene RNA transcription; actives raise or lower the signal
Sequence of Heat shock factor protein 1 (Homo sapiens) (Q00613 whole entry, looked up): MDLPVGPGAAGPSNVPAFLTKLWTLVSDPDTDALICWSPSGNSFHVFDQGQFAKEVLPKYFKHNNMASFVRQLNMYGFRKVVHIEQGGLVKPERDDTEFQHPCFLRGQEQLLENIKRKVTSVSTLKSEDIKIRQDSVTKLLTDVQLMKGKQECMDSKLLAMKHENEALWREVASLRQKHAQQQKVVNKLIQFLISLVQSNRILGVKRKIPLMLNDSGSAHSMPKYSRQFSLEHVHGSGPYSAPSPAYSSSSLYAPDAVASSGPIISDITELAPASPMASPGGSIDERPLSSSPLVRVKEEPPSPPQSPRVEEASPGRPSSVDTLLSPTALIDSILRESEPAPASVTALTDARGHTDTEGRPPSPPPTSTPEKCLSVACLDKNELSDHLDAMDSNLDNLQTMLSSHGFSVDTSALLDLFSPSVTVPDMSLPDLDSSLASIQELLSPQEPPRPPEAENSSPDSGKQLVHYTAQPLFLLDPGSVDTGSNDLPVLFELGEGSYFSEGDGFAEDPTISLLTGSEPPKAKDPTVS
Summary of the method: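 Liver-derived HepG2 cells carry transiently introduced multiple reporter units governed by cis promoters. Reporter RNA measured 24 h post-dose through reverse transcription, PCR amplification, fluorescent labelling and capillary electrophoresis, normalised to DMSO.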

[7] = ATG_PBREM_CIS: Attagene CIS-FACTORIAL HepG2 Assay for human Phenobarbital-responsive Enhancer Module (PBREM) (AID 2282955); conditions: HepG2 PBREM cis-reporter, Attagene multiplexed transcription; actives raise or lower the signal
Summary of the method: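 Fluorescence of labelled reporter cDNA fragments, resolved by capillary electrophoresis, gives mRNA induction in transfected HepG2 cells treated for 24 h; DMSO serves as negative control and baseline.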

[8] = target: Hepatocyte nuclear factor 6 (Homo sapiens) (UniProt Q9UBC0); assay: ATG_HNF6_CIS: Attagene CIS-FACTORIAL HepG2 Assay for human Hepatocyte Nuclear Factor 6 (HNF6) (AID 2282952); conditions: HepG2 Attagene cis-factorial HNF6 reporter transcription; actives raise or lower the signal
Sequence of Hepatocyte nuclear factor 6 (Homo sapiens) (Q9UBC0 whole entry, looked up, the tested form may be a part): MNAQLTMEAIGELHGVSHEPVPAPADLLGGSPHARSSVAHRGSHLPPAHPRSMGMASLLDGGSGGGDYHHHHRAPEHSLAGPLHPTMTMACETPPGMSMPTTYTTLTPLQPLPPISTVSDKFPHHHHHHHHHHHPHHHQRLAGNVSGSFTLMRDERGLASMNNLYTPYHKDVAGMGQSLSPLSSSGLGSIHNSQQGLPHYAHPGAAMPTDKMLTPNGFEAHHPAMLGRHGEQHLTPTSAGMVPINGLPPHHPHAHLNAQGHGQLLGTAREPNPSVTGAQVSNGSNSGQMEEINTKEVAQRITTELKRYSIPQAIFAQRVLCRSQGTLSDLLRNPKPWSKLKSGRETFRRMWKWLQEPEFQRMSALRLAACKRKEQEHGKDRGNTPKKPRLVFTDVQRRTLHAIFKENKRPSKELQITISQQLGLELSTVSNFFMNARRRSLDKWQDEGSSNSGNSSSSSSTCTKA
Summary of the method: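 Using cis-element reporters in HepG2 liver cells, the assay tracks endogenous factor-driven transcription 24 h post-dosing. Signal comes from 6-FAM-labelled, HpaI-digested RT-PCR fragments, with gain or loss scored against DMSO.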

[9] = ATG_MRE_CIS: Attagene CIS-FACTORIAL HepG2 Assay for human Metal Responsive Element (MRE) (AID 2282954); conditions: HepG2 MRE cis-reporter transcription, Attagene multiplex; actives raise or lower the signal
Summary of the method: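 Multiplexed cis-reporter assay in human HepG2 liver cells, 24 h incubation with test chemical. Reporter transcripts measured by RT-PCR and capillary electrophoresis; values from bidirectional curve fitting versus DMSO.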

[10] = ATG_GRE_CIS: Attagene CIS-FACTORIAL HepG2 Assay for human Glucocorticoid Response Elements (GRE) (AID 2282947); conditions: HepG2 GRE cis-reporter, Attagene multiplex mRNA; actives raise or lower the signal
Summary of the method: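 Multiplexed cis-reporter mRNA induction, HepG2, 24 h post-dose. RT-PCR, FAM-labelled, HpaI-digested amplicons by CE. Bidirectional fit vs DMSO.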

Measured: AC50

CC(=O)OCCOCCOCCOC(C)=O
inactive: [1] | [2] | [3] | [4] | [6] | [7]
active: [5] 39.4 µM

Nc1nc(N)c2nc(CNc3ccc(C(=O)N[C@@H](CCC(=O)O)C(=O)O)cc3)cnc2n1
inactive: [1] | [2] | [3] | [4] | [8] | [6] | [7]

CCCc1cc(=O)[nH]c(=S)[nH]1
inactive: [1] | [2] | [3] | [4] | [8] | [6] | [9] | [7]

COc1ccc(S(=O)(=O)N2C(=O)[C@@](c3ccccc3OC)(N3C[C@H](O)C[C@H]3C(=O)N(C)C)c3cc(Cl)ccc32)c(OC)c1
active: [10] 147 µM | [2] 49.9 µM | [3] 133 µM | [5] 25.2 µM | [6] 149 µM | [9] 45.5 µM | [7] 17.1 µM
inactive: [4]

c1cc(-c2ccncc2)ccn1
inactive: [10] | [2] | [3] | [4] | [5] | [8] | [6] | [7]

CCNc1cccc(C)c1
inactive: [1] | [2] | [3] | [4] | [8] | [6] | [7]
active: [5] 60.8 µM

CC(C)c1ccc(C(=O)N=C(N)N)cc1S(C)(=O)=O
inactive: [1] | [2] | [3] | [4] | [5] | [8] | [6] | [7]

CCOC(=O)C(C)(C)Oc1ccc(Cl)cc1
inactive: [1] | [2] | [3] | [4] | [8] | [6] | [9]

CNC(=O)[C@H]1O[C@@H](n2cnc3c(NCc4cc(Cl)ccc4OCc4cc(C)no4)ncnc32)[C@H](O)[C@@H]1N
inactive: [1] | [2] | [3] | [4] | [5] | [6] | [7]

C=CCOC(=O)c1ccccc1C(=O)OCC=C
inactive: [1] | [2] | [3] | [4] | [5] | [6] | [9]

CCCCCCCCCCC
inactive: [1] | [2] | [3] | [4] | [5] | [6] | [9] | [7]

FC(F)(F)C(F)(F)C(F)(F)C(F)(F)C(F)(F)C(F)(F)CCI
inactive: [1] | [2] | [3] | [4] | [5] | [6] | [9] | [7]

CC1=C(/C=C/C(C)=C/C=C/C(C)=C/CO)C(C)(C)CCC1
inactive: [1] | [2] | [3] | [4] | [5] | [7]
active: [8] 158 µM | [6] 197 µM

Cc1cccc([N+](=O)[O-])c1C
inactive: [1] | [2] | [3] | [4] | [5] | [6] | [9] | [7]

CC1(C)CC(N=C=O)CC(C)(CN=C=O)C1 (centres undefined)
inactive: [1] | [2] | [3] | [4] | [5] | [6] | [7]

CCCCc1ccc2c(n1)[C@@H](c1ccc(OC)cc1C[C@H](C)C(=O)O)[C@H](C(=O)O)[C@H]2c1ccc2c(c1)OCO2
inactive: [1] | [2] | [3] | [4] | [5] | [6] | [7]

C=CCc1ccc(O)c(OC)c1
inactive: [1] | [2] | [3] | [4] | [5] | [6] | [9] | [7]

COc1cc(C=O)ccc1O
inactive: [1] | [2] | [3] | [4] | [5] | [8] | [7]

CCCCN(CCCC)CCCC
inactive: [2] | [3] | [4] | [5] | [8] | [6] | [7]

O=[N+]([O-])C(CO)(CO)CO
inactive: [2] | [3] | [4] | [5] | [6] | [9]

C[Si]1(C)O[Si](C)(C)O[Si](C)(C)O[Si](C)(C)O1
inactive: [2] | [3] | [4] | [5] | [6] | [9] | [7]

Cc1ccc(Cl)cc1
active: [5] 57.2 µM
inactive: [2] | [3] | [4] | [8] | [6] | [9] | [7]
